Data from PubChem BioAssay AID1903 (Southern Research Specialized Biocontainment Screening …, 2009).
In all, about 310,000 compounds went through this assay and about 1,200 (0.39%) were called active. The rule behind the calls is not given here. These entries were drawn from the full list. Entries with a potency or affinity are not part of this list.

target: Large T antigen (Simian virus 40) (UniProt P03070); assay: TAg ATPase/helicase activity blockers – biochemical (AID 1903); settings: SV40 large T antigen ATPase/helicase inhibition assay; at 20 µM; hits give high values
Sequence (P03070 whole entry, looked up): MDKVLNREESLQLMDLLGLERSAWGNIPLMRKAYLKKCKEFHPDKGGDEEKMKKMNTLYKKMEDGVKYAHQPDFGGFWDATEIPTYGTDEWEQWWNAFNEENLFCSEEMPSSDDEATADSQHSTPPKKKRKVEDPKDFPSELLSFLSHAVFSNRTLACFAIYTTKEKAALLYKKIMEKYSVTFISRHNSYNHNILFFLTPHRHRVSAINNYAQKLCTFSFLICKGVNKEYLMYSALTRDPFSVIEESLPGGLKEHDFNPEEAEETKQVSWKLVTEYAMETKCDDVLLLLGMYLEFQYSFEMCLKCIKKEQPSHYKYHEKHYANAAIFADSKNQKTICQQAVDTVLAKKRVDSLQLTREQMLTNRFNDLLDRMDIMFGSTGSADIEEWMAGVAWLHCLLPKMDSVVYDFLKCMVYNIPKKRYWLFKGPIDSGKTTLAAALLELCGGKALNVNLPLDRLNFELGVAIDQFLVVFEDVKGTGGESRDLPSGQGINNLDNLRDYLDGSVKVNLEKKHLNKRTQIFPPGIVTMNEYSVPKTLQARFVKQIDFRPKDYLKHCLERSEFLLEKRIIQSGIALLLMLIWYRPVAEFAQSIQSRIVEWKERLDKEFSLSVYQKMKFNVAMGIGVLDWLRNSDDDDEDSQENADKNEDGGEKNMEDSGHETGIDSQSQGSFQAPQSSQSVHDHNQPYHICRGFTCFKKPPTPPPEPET

inhibition, inactive:
Cc1ccc(-c2nc(CS(=O)CC(=O)NCCN3CCOCC3)c(C)o2)cc1 (configuration not stated) -1.85%
CC(=O)Cc1nsc(Nc2ccc(F)cc2)n1 5.39%
CCOc1ccc(NC(=O)CN(C)CC(=O)Nc2ccc(Br)cc2F)cc1OCC 2.33%
COC(=O)CCCC1=CC2=CC(=O)C(C)(OC(=O)c3ccc(Cl)nc3)C(=O)C2=CO1 (configuration not stated) 23.8%
O=C(O)c1ccccc1Nc1ccc(OC(F)F)cc1 10.8%
Cc1ccc(NC(=S)NNc2ccc([N+](=O)[O-])cc2S(=O)(=O)Nc2ccccc2C(=O)O)cc1C 31.6%
CCN(CC)S(=O)(=O)c1ccc(/C=C/C(=O)OCC(=O)Nc2ccc(S(N)(=O)=O)cc2)cc1 0.26%
O=C(COc1ccc(Cl)cc1)NC1=NN(c2ccccc2)C(=O)C1 18.7%
CC(=O)NC1=NN(c2ccccc2)C(=O)C1 13.1%
COc1ccc(-c2nc3cc(C)ccn3c2NC(=O)c2ccccc2OC)cc1 9.33%
CNCCc1ccccn1 13.3%
COc1ccc(NC(=O)CSCC(=O)NCCc2ccccn2)cc1 0.35%
COCCN1Cc2cccc(C(=O)Nc3cccnc3)c2C1=O 1.93%
COc1cccc(CC(=O)OCC(=O)N(C)CC(=O)Nc2ccc(Cl)c(C(F)(F)F)c2)c1 5.39%
CCOc1ccccc1N(CC(=O)NC1CCCCC1)C(=O)CCC(=O)Nc1cc(C)ccn1 -4.71%
c1ccc(-c2csc(NC3=NCCCCC3)n2)cc1 -1.35%
Brc1ccc(-c2csc(NNC3=NCCCCC3)n2)cc1 21.1%
O=C1NC(=O)/C(=C/c2ccc(N3CCOCC3)o2)N1 35.9%
O=C1NC(=O)/C(=C\c2ccc(N3CCOCC3)o2)N1 12.2%
COC(=O)CN1C(=O)S/C(=C/c2ccc(N3CCCCC3)o2)C1=O 22.2%
CCOC(=O)CN1C(=O)S/C(=C/c2ccc(N3CCCCC3)o2)C1=O -40.7%
COc1ccc(-c2cn(Cc3ccc(C(N)=O)cc3)c(CCN)n2)cc1 15.2%
CCc1ccc(N2CC(C(=O)Nc3cc(C)on3)CC2=O)cc1 (configuration not stated) 7.18%
COc1ccc(S(=O)(=O)N2CCc3cc4c(cc3C2C)OCCCO4)cc1 (configuration not stated) -0.77%
O=C(/C=C/c1cccc([N+](=O)[O-])c1)NCC1CCCO1 (configuration not stated) 1.2%
CCNc1c(NC(=O)C2CCC(C)CC2)c(=O)oc2ccccc12 (configuration not stated) 7.89%
N#CCn1nnc(-c2ccc3c(c2)OCO3)n1 5.17%
COc1cc2nc(C3CCC3)nc(N3CCN(c4ccccn4)CC3)c2cc1OC 3.99%
O=C(N/N=C/c1ccc(N2CCOCC2)s1)c1ccccc1Cl 19.1%
O=C(N/N=C/c1ccc(N2CCOCC2)s1)c1ccccc1Br 28.7%
Clc1cccc(N/N=C/c2ccc(N3CCOCC3)s2)c1 0.11%
CC(C)(C)OC(=O)N/N=C\c1ccc([N+](=O)[O-])s1 9.37%
Cc1cc(-c2cc(-c3ccc(Cl)cc3)on2)nc(NCC2CC2)n1 19.1%
COC(C/C=C/[C@@H](O)[C@H](C)OCc1ccccc1)OC 7.24%
COc1cc2[nH]c(=O)n(CCCCCC(=O)NCCCN3CCOCC3)c(=O)c2cc1OC 9.95%
Nc1c(N)c2ccccc2oc1=O 3.21%
O=C1CCC(C(=O)NCCN2C(=O)S/C(=C\c3cccnc3)C2=O)=NN1 9.31%
COc1cc(/C=C2/NC(=O)N(CC(=O)Nc3cccc(C)c3)C2=O)ccc1OCC(N)=O 6.55%
CCOC(=O)c1[nH]c2ccccc2c1N=CN(CC)CC 13.2%
CCOC(=O)c1[nH]c2ccccc2c1NC(=S)Nc1ccccc1C 35.3%
CCCn1c(SCc2nc(N)nc(N3CCCCC3)n2)nc2c1c(=O)n(C)c(=O)n2C 27.3%
CC1=NOC(=O)/C1=C/c1ccc(-c2ccc(Cl)cc2)o1 29.9%
CC1=NOC(=O)/C1=C\c1ccc(-c2ccc(Br)cc2)o1 11.9%
O=C(O)c1cc(-c2ccc(/C=C3\NC(=O)N(c4ccccc4)C3=O)o2)ccc1Cl 22.8%
CC1=NOC(=O)/C1=C\c1ccc(-c2ccc(Br)cc2C(=O)O)o1 37.7%
CC(C)N1C(=O)S/C(=C\c2ccc(-c3ccc(Cl)c(C(=O)O)c3)o2)C1=O 31%
CC1=NOC(=O)/C1=C\c1ccc(-c2cccc(Cl)c2)o1 2.49%
Cc1ccc(NCC(=O)Nc2cccc(F)c2)cc1S(=O)(=O)N1CCCCCC1 30.7%
O=C(Cc1cccs1)Nc1nnc(SCc2ccc(C(F)(F)F)cc2)s1 21%
O=C(c1cnn2c(C(F)(F)F)cc(-c3ccccc3)nc12)N1CCOCC1 2.03%
CN(/N=C/Cc1nnnn1-c1ccc(Cl)cc1)c1ccccc1 12.9%
Fc1ccc2c(c1)C(c1ccncc1)=NNC(c1ccc(Cl)cc1)=N2 -2.03%
CCOc1ccc(S(=O)(=O)NCCC(=O)NC2CCCCC2)cc1 6.66%
CCC(C)CCN1C(N(C)C)=NC[C@@H]1CC(C)C (some centres not stated) -8.26%
COc1cc(OC)c(NS(=O)(=O)c2ccc(Cl)c(C(=O)OC(C)C(=O)N3CCCC3)c2)cc1Cl (configuration not stated) 0.34%
NS(=O)(=O)c1ccc(N/N=C/c2ccc(O)cc2O)c([N+](=O)[O-])c1 14.4%
NS(=O)(=O)c1ccc(N/N=C/c2ccccn2)c([N+](=O)[O-])c1 9%
O=C(CCC1COc2ccccc2O1)NCc1ccco1 (configuration not stated) 9.35%
CC(=O)c1cc2cc(O)ccc2o1 3.38%
Cc1cc(=O)c2c(O)c(O)ccc2o1 27.4%
O=C(CCNC(=O)C1CCN(S(=O)(=O)c2ccccc2)CC1)NCc1ccncc1 18.3%
CCCCCCn1c(N(CC)CC)nc2c1c(=O)[nH]c(=O)n2C 19.9%
Oc1cccc(/C=N/Nc2ccc(Cl)nn2)c1 1.08%
O=C(O)c1ccc(/C=N/Nc2ccc(C(F)(F)F)cn2)cc1 4.16%
Oc1ccc(/C=N/Nc2ccc(C(F)(F)F)cn2)cc1 35.9%
Oc1c(Br)cc(/C=N/Nc2ccc(Cl)nn2)cc1Br 31.9%
CCOC(=O)C1CCCN(c2c(N3CCC(N4CCCCC4)CC3)c(=O)c2=O)C1 (configuration not stated) 0.55%
CN1CCN(S(=O)(=O)c2cccc(C(=O)Nc3ccccc3N3CCOCC3)c2)CC1 8.67%
CCC(C)NC(=O)CN(c1ccc(Cl)c(Cl)c1)S(C)(=O)=O (configuration not stated) 2.27%
COc1cccc(OC)c1C(=O)NNS(=O)(=O)c1ccc2ccccc2c1 4.3%
O=[N+]([O-])c1ccc(Cl)cc1Sc1nc2ccccc2o1 3.7%
O=[N+]([O-])c1ccc(CSc2nc3ccccc3o2)cc1 1.36%
Cc1nc(CCNC(=O)CC2C(=O)NCCN2CC(C)(C)C)nc2c1CCC2 (configuration not stated) 17.9%
CC(=O)N1CCN(S(=O)(=O)c2cccc(C(=O)Nc3ccc(C)cn3)c2)CC1 10.6%
Cc1c(O)ccc2c(CN3CCN(Cc4ccccc4)CC3)cc(=O)oc12 20.2%
O=c1cc(CN2CCOCC2)c2ccc(O)c(O)c2o1 31.2%
COc1ccc(OC)c(C(=O)c2coc3ccc(O)c(CN(C)C)c23)c1 7.95%
CCCc1cc(N2CCN(C(=O)c3ccco3)CC2)n2c(nc3ccccc32)c1C#N 14.7%
Cc1ccc(S(=O)(=O)Nc2ccc(N3CCN(C)CC3)nc2)cc1 15.7%
COc1cc2nc3occc3c(OC)c2cc1OC 19.9%
COc1ccc2c(OC)c3ccoc3nc2c1OC 6.26%
CCn1nc(C)c(CN2CCCCC2C(=O)Nc2ccc(Oc3cccnc3)cc2)c1C (configuration not stated) 13.5%
CC(Oc1ccc2ccc(=O)oc2c1)C(=O)N1CCOCC1 (configuration not stated) 29.2%
O=Nc1c(O)[nH]c2ccc(F)cc12 3.33%
Cc1ccc2[nH]c(O)c(N=O)c2c1 1.83%
Cn1c(=O)c2sccc2n2c(CCCC(=O)N3CCCCC3)nnc12 7.77%
CN1c2cccc3cccc(c23)N(C)C1(C)C 23%
CN1C(=O)N(C)c2ccc(C=O)c3cccc1c23 1.16%
COc1ccc(NC(=O)CCN2CCN(S(=O)(=O)c3ccc(OC)cc3)CC2)cc1 6.07%
O=C(CCN1CCN(c2ccccn2)CC1)Nc1ccc(F)cc1 2.77%
Cc1ccc(C(=O)Nc2ccc(N3CCOCC3)nc2)cc1 1.46%
COc1ccc(NC(=O)CCN2CCN(S(=O)(=O)c3ccc(C(C)C)cc3)CC2)cc1 14.9%
COc1ccc(NC(=O)c2ccc(N3CCOCC3)nc2)cc1 6.11%
CC(=O)Nc1ccc(NC(=O)CN2CCN(c3ccccn3)CC2)cc1 0.46%
CCN(CC)CCn1c2c(c(SCC(=O)Nc3ccc4c(c3)OCO4)nc1=O)CCC2 8.82%
O=C(O)C1=C[C@H](c2ccc3c(c2)OCO3)C[C@H](OCc2ccc(CO)cc2)O1 9.17%
COc1ccccc1-c1cc(C(F)(F)F)nc(S(=O)(=O)CCCC(=O)NCc2ccc(F)cc2)n1 23.6%
